Outcome and AC50 data for three molecules are collected here from PubChem BioAssay (EPA / NIEHS).

Experiment [1] can be described thus: ATG_CRE_CIS: Attagene CIS-FACTORIAL HepG2 Assay for human cAMP Responsive Element (CRE) binding protein 3 (AID 2282926). Particulars: HepG2 CRE cis-reporter, Attagene multiplexed mRNA; actives raise or lower the signal. In a few lines:
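HepG2 cells transiently transfected with cis-element-driven multiple reporter transcription units; CRE reporter mRNA measured 24 h after dosing by RT-PCR, 6-FAM labelling, HpaI digestion and capillary electrophoresis. Bidirectional fit versus DMSO baseline.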

The target of experiment [2] is CCAAT/enhancer-binding protein beta (Homo sapiens) (UniProt P17676). The experiment is described as follows: ATG_C_EBP_CIS: Attagene CIS-FACTORIAL HepG2 Assay for human CCAAT/Enhancer Binding Protein (C/EBP) beta (AID 2282927). Particulars: HepG2 Attagene cis-factorial transcription factor reporter; actives raise or lower the signal. A digest of the protocol:
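Changes in reporter mRNA, rather than exogenous chimeric receptor activity, reflect native C/EBP signalling in transfected HepG2 cells dosed for 24 h; transcripts are detected by RT-PCR and capillary electrophoresis.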

Experiment [3] can be described thus: ATG_CMV_CIS: Attagene CIS-FACTORIAL HepG2 Assay for human CMV (Internal Marker) (AID 2282928).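 Further: endpoint acts as a background internal control marker rather than a target.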 Particulars: HepG2 CMV promoter reporter, transcription factor profiling; actives raise or lower the signal. A digest of the protocol:
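Cell system: HepG2, transiently transfected multiple reporter units under cis promoters. Exposure: 24 h. Detection: RT-PCR, FAM labeling, HpaI digestion, capillary electrophoresis. Analysis: bidirectional, DMSO baseline.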

Experiment [4] is described as follows: ATG_AP_1_CIS: Attagene CIS-FACTORIAL HepG2 Assay for human Activator Protein 1 (AP-1) (AID 2282931). Particulars: HepG2 Attagene cis-factorial AP-1 reporter mRNA; actives raise or lower the signal. A digest of the protocol:
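Multiplexed HepG2 reporter assay, 24 h dosing. mRNA induction detected by RT-PCR plus capillary electrophoresis. Activity fitted in both directions against DMSO.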

Experiment [5] can be described thus: ATG_AP_2_CIS: Attagene CIS-FACTORIAL HepG2 Assay for human Activator Protein 2 (AP-2) (AID 2282932). Particulars: HepG2 AP-2 cis-reporter, Attagene transcription factor profiling; actives raise or lower the signal. In a few lines:
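Step one: transient transfection of HepG2 with reporter transcription units. Step two: 24 h chemical exposure. Step three: RNA extraction, RT-PCR, labelled fragment analysis by capillary electrophoresis; DMSO serves as baseline.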

A short description of experiment [6]: ATG_BRE_CIS: Attagene CIS-FACTORIAL HepG2 Assay for human Bone Morphogenetic Protein (BMP) Response Element (BRE) (AID 2282933). Particulars: HepG2 BMP response element reporter, Attagene transcription factor profiling; actives raise or lower the signal. A digest of the protocol:
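Endogenous transcription factor activity read in transiently transfected HepG2 cells after 24 h chemical exposure. Bidirectional curve fitting against DMSO; readout is reporter transcript level by RT-PCR with capillary electrophoresis of labelled products.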

Experiment [7] deals with Transcription factor E2F1 (Homo sapiens) (UniProt Q01094). The experiment is described as follows: ATG_E2F_CIS: Attagene CIS-FACTORIAL HepG2 Assay for human E2F Transcription Factor 1 (AID 2282935). Particulars: HepG2 Attagene cis-reporter, E2F reporter RNA transcripts; actives raise or lower the signal. A digest of the protocol:
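Total RNA from 24 h-treated, reporter-transfected HepG2 cells undergoes DNase I treatment, oligo(dT) reverse transcription, PCR and 6-FAM primer extension before capillary electrophoresis.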

The nature of experiment [8]: ATG_E_Box_CIS: Attagene CIS-FACTORIAL HepG2 Assay for human Enhancer Box (E-box) (AID 2282936). Particulars: HepG2 E-box cis-reporter transcription, actives raise or lower the signal. In a few lines: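 DMSO served as negative control and baseline for bidirectional fitting. Human hepatoma HepG2 cells, transiently transfected with cis-reporter constructs, were dosed 24 h; reporter mRNA read by RT-PCR and capillary electrophoresis.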

A short description of experiment [9]: ATG_M_61_CIS: Attagene CIS-FACTORIAL HepG2 Assay for M61 Transcription Factor (Internal Marker) (AID 2282937). Particulars: HepG2 Attagene CIS-FACTORIAL M61 internal marker reporter; actives raise or lower the signal. A digest of the protocol:
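Endogenous transcription factor activity in HepG2 is read through transiently transfected cis-element reporter units. After 24 h dosing, RNA undergoes reverse transcription, PCR and primer extension with 6-FAM before capillary electrophoresis; DMSO-referenced bidirectional fit.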

The nature of experiment [10]: ATG_EGR_CIS: Attagene CIS-FACTORIAL HepG2 Assay for human Early Growth Response 1 (EGR1) (AID 2282938). Particulars: HepG2 Attagene CIS-FACTORIAL EGR reporter mRNA; actives raise or lower the signal. A digest of the protocol: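 Activity is taken as induction or loss of reporter mRNA versus DMSO, fitted bidirectionally. Transcripts from cis-regulated reporter units in transiently transfected HepG2 were measured after 24 h by RT-PCR with capillary electrophoresis.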

Experiment [11] in a line: ATG_M_19_CIS: Attagene CIS-FACTORIAL HepG2 Assay for M19 Transcription Factor (Internal Marker) (AID 2282939). Particulars: HepG2 Attagene CIS-FACTORIAL M19 internal marker reporter; actives raise or lower the signal. In a few lines: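 Internal marker readout, fitted in both directions against DMSO, from HepG2 cells carrying transfected cis-element reporter constructs; RT-PCR and capillary electrophoresis of reporter mRNA after 24 h exposure.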

Experiment [12] is described as follows: ATG_GATA_CIS: Attagene CIS-FACTORIAL HepG2 Assay for human GATA Binding Protein (AID 2282944). Particulars: HepG2 GATA cis-element reporter, Attagene multiplex mRNA; actives raise or lower the signal. A digest of the protocol: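 Reporter transcripts from a GATA cis-regulated unit, among multiplexed reporters in transfected HepG2 cells, were measured by RT-PCR with capillary electrophoresis after 24 h dosing. Induction or loss scored relative to DMSO.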

Experiment [13] can be described thus: ATG_GLI_CIS: Attagene CIS-FACTORIAL HepG2 Assay for human Zinc Finger Protein GLI1 (AID 2282945). Particulars: HepG2, Attagene cis-factorial reporter mRNA, GLI element; actives raise or lower the signal. A digest of the protocol:
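Bidirectional curve fits relative to DMSO, using reporter mRNA levels from RT-PCR plus capillary electrophoresis. Cells were HepG2 transiently carrying cis-regulated reporter constructs, harvested 24 h after dosing.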

Experiment [14] is described as follows: ATG_ISRE_CIS: Attagene CIS-FACTORIAL HepG2 Assay for human Interferon Regulatory Factor 1 (IRF1) binding to an Interferon-Stimulated Response Element (ISRE) (AID 2282948). Particulars: HepG2 ISRE cis-reporter (Attagene), mRNA transcription readout; actives raise or lower the signal. A digest of the protocol:
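Quantitation relies on labelled RT-PCR fragments separated by capillary electrophoresis. Human HepG2 cells bearing cis-promoter reporter constructs were treated 24 h; DMSO served as baseline for bidirectional fitting.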

A short description of experiment [15]: ATG_M_32_CIS: Attagene CIS-FACTORIAL HepG2 Assay for M32 Transcription Factor (Internal Marker) (AID 2282949).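 Further: background control marker of the multiplexed CIS panel rather than a real target.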 Particulars: HepG2 Attagene cis-factorial M32 reporter, mRNA; actives raise or lower the signal. In a few lines:
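Following 24 h chemical exposure of HepG2 cells transiently expressing cis-promoter reporter constructs, reporter transcript levels were determined by RT-PCR with fluorescent labelling and capillary electrophoresis, then fitted bidirectionally against DMSO.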

The nature of experiment [16]: ATG_MRE_CIS: Attagene CIS-FACTORIAL HepG2 Assay for human Metal Responsive Element (MRE) (AID 2282954). Particulars: HepG2 MRE cis-reporter transcription, Attagene multiplex; actives raise or lower the signal. In a few lines: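 After a 24 h chemical exposure, transiently transfected HepG2 cells yield RNA whose reporter sequences are amplified, FAM-labelled and sized by capillary electrophoresis. Curves are fitted bidirectionally relative to DMSO.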

Experiment [17] concerns the target Paired box protein Pax-6 (Homo sapiens) (UniProt P26367). The experiment can be described thus: ATG_Pax6_CIS: Attagene CIS-FACTORIAL HepG2 Assay for human Paired Box 6 (PAX6) (AID 2282956). Particulars: HepG2 CIS-FACTORIAL PAX6 reporter transcription, RNA readout; actives raise or lower the signal. A digest of the protocol: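 After twenty-four hours of chemical exposure, transfected HepG2 cells are harvested for RNA. Cis-promoter reporter transcripts are amplified, fluorescently labelled and sized by capillary electrophoresis, with gain and loss of signal scored against DMSO.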

The nature of experiment [18]: ATG_PXRE_CIS: Attagene CIS-FACTORIAL HepG2 Assay for human Pregnane X Receptor Element (PXRE) (AID 2282957). Particulars: HepG2 Attagene CIS-FACTORIAL PXRE reporter, mRNA; actives raise or lower the signal. A digest of the protocol:
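HepG2 cells transiently transfected with cis-element-driven multiplexed reporter units; after 24 h chemical exposure, reporter mRNA measured by RT-PCR, 6-FAM labelling, HpaI digestion and capillary electrophoresis. Bidirectional fitting relative to DMSO.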

Experiment [19] addresses Transcription factor Sp1 (Homo sapiens) (UniProt P08047). The experiment is described as follows: ATG_Sp1_CIS: Attagene CIS-FACTORIAL HepG2 Assay for human Specificity Protein 1 (Sp1) (AID 2282961). Particulars: HepG2 Sp1 cis-reporter transcription, actives raise or lower the signal. In a few lines: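 Cells: HepG2, transiently transfected with cis-regulated multiplexed reporters. Exposure: 24 h. Detection: reporter transcripts amplified, fluorescently labeled, restriction-digested and sized by capillary electrophoresis. Analysis: bidirectional fit relative to DMSO.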

Experiment [20] addresses Signal transducer and activator of transcription 3 (Homo sapiens) (UniProt P40763). The experiment can be described thus: ATG_STAT3_CIS: Attagene CIS-FACTORIAL HepG2 Assay for human Signal Transducer and Activator of Transcription 3 (STAT3) (AID 2282963). Particulars: HepG2, Attagene cis-factorial STAT3 reporter transcription; actives raise or lower the signal. A digest of the protocol:
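After a 24 h compound incubation, total RNA from MRTU-transfected HepG2 cells was converted to cDNA and reporter sequences PCR-amplified, labelled and profiled by capillary electrophoresis. Gain and loss of signal were referenced to DMSO.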

Calls of active or inactive are those of the source. How the source made its calls: active means hit-call score of the fitted dose curve at least 0.9, where 1 is the maximum; inactive means score below 0.9.

Sequence of Paired box protein Pax-6 (Homo sapiens) (P26367 whole entry, looked up): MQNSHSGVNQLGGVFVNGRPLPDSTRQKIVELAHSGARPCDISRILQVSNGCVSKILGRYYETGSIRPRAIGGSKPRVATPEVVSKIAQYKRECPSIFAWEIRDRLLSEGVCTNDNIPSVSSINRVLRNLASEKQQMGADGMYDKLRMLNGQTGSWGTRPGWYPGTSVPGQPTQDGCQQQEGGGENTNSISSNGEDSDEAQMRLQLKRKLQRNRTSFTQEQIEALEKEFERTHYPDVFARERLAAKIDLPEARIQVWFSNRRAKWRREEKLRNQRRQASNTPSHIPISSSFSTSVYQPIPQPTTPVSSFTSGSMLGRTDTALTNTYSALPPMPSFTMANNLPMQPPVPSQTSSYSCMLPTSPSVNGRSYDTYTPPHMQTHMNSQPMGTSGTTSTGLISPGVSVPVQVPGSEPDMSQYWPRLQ
Sequence of Transcription factor Sp1 (Homo sapiens) (P08047 whole entry, looked up): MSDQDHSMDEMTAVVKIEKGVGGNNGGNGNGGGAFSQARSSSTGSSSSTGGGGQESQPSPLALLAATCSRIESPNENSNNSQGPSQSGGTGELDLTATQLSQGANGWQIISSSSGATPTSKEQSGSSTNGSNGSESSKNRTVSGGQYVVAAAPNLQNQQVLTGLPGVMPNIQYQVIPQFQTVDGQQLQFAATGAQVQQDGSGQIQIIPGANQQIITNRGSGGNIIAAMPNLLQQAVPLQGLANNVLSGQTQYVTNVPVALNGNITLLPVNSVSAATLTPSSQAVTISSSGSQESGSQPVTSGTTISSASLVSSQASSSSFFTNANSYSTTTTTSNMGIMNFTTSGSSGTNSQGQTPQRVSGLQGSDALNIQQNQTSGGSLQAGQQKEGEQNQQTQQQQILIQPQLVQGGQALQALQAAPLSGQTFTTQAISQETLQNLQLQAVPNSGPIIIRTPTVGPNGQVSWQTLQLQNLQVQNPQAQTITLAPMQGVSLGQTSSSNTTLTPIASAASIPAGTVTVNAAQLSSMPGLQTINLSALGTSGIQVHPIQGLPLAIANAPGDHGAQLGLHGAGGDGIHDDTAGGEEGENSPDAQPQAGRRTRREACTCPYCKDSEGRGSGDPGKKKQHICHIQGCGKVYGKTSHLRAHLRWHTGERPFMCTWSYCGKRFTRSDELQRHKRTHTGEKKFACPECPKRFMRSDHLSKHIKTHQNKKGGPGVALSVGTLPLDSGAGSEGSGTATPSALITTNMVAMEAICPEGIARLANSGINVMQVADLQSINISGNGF
Sequence of CCAAT/enhancer-binding protein beta (Homo sapiens) (P17676 whole entry, looked up): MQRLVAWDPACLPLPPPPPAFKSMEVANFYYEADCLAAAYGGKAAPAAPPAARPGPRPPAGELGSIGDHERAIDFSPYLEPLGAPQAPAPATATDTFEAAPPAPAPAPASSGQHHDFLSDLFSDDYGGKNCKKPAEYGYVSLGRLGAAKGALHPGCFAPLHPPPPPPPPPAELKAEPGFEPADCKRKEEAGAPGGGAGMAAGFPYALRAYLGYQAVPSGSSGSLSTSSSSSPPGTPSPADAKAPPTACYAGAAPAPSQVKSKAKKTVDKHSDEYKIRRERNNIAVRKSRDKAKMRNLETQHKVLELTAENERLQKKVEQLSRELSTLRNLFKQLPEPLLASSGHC
Sequence of Signal transducer and activator of transcription 3 (Homo sapiens) (P40763 whole entry, looked up): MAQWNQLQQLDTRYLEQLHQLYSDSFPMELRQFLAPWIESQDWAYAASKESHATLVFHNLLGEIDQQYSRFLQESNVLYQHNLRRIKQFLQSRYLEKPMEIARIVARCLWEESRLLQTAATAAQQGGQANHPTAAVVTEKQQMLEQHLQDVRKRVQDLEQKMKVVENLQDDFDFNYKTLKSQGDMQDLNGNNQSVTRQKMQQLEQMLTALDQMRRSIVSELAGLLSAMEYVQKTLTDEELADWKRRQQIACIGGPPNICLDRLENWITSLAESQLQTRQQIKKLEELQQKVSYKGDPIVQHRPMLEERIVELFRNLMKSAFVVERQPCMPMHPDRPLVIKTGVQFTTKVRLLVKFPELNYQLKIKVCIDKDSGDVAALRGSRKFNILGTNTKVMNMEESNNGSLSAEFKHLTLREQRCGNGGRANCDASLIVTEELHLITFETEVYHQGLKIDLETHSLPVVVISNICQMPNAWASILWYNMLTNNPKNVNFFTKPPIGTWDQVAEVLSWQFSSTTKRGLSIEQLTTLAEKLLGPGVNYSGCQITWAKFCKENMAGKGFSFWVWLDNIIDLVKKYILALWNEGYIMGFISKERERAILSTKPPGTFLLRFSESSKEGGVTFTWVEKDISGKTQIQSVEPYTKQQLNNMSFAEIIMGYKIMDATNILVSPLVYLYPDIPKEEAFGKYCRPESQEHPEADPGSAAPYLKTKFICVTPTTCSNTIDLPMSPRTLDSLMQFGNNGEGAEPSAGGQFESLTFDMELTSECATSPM
Sequence of Transcription factor E2F1 (Homo sapiens) (Q01094 whole entry, looked up): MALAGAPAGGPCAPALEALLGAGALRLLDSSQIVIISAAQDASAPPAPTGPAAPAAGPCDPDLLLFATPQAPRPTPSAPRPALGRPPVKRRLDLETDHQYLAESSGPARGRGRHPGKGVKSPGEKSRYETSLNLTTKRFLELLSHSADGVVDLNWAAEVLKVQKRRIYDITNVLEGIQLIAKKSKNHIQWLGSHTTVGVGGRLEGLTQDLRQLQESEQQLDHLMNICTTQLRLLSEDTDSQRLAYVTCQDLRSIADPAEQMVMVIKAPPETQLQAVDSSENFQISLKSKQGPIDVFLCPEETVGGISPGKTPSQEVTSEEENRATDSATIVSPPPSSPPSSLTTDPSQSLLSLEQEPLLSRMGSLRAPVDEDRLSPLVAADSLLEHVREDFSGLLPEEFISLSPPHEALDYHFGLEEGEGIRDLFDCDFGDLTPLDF

`CC(=O)c1nccs1`: the molecule was classed as inactive in [1], in experiment [2], in experiment [3], in experiment [4], in [5] and in experiment [6]. Further, the molecule was classed as inactive in experiment [7], in experiment [8], in [9], in experiment [10], in experiment [11] and in experiment [12]. Moreover, the outcome in [13], in [14], in experiment [15], in experiment [16], in experiment [17] and in [18] was inactive. Moreover, the molecule was classed as inactive in experiment [19] and in experiment [20].

`O=C(c1ccccc1)c1ccccc1O`: the molecule was classed as inactive in [1], in experiment [2], in experiment [3], in experiment [4], in [5] and in experiment [6]. The result in experiment [7], in [8], in experiment [9], in [10], in [11] and in experiment [12] was inactive. The result in experiment [13], in [15], in experiment [16], in experiment [17] and in [19] was inactive. In addition, the AC50 – broadly, the concentration giving half of the maximal activity seen – in experiment [14] is 161 µM (active); in experiment [18], 26.7 µM (active); in [20], 154 µM (active).

Consider `Cc1ccnc(N)c1`, for which the call in experiment [1], in experiment [2], in experiment [3], in [4], in [5] and in experiment [6] was inactive. For the same molecule, the result in experiment [7], in [8], in experiment [9], in [10], in [11] and in [12] was inactive. Further, the outcome in [13], in experiment [14], in experiment [15], in [16], in experiment [17] and in experiment [19] was inactive. Further, in [20], the call was inactive. In experiment [18], the AC50 is 44.6 µM (active).
